This note sets out measurements from PubChem BioAssay (EPA / NIEHS).

A structure can be active in one record and inactive in another. Calls of active or inactive are those of the source. The calls were made as follows: active = hit-call score of the fitted dose curve at least 0.9, where 1 is the maximum; inactive = score below 0.9.

Read-out in the experiment: Urokinase-type plasminogen activator receptor (uPAR), PLAUR (gene 5329)
Kind of experiment: BSK_4H_uPAR: BioMAP Diversity Plus: 4H Assay for Urokinase-type plasminogen activator receptor (uPAR) Biomarker Activity (AID 2283030). Particulars: primary human endothelial cells (HUVEC); actives raise or lower the signal. Here is the method:
BSK_4H is a cell-based, multiplexed-readout assay that uses umbilical vein endothelium, a human vascular primary cell, with measurements taken at 24 hours after chemical dosing in a 96-well plate.BSK_4HAR is an assay component measured in the BSK_4H assay. It measures uPAR antibody related to regulation of gene expression using ELISA technology.Data from the assay component BSK_4HAR was analyzed into 1 assay endpoint. This assay endpoint, BSK_4HAR, was analyzed with bidirectional fitting relative to DMSO as the negative control and baseline of activity. Using a type of binding reporter, gain or loss-of-signal activity can be used to understand changes in the signaling as they relate to the gene PLAUR. Furthermore, this assay endpoint can be referred to as a primary readout, because this assay has produced multiple assay endpoints where this one serves a signaling function. To generalize the intended target to other relatable targets, this assay endpoint is annotated to the cytokine intended target family, where the subfamily is plasmogen activator.
The levels of cell surface (or secreted, indicated by the prefix "s") biomarker endpoints were measured by ELISA. Overt cytotoxicity to cells in confluent adherent cultures (all systems other than the BT system) was assessed by measuring total protein levels using sulforhodamine B (SRB) staining in parallel cultures at the time of biomarker measurements, indicated as SRB endpoints. For proliferation assays for adherent cell types, individual cell types are cultured at sub-confluence and relative cell numbers quantified by SRB staining at time points optimized for each system (48 h: 3C and CASM3C systems; 72 h: BT and HDF3CGF systems; 96 h: SAg system). SRB was performed by staining cells with 0.1% SRB after fixation with 10% TCA and reading wells at 560 nm.Viability and proliferation of PBMC (T cells) was quantified by Alamar Blue reduction for the SAg and BT systems. For PBMC viability (referred to as PBMC Cytotoxicity within the assay endpoint names), cells were plated (75,000/well in a 96-well plate) and then chemical samples added for 1 h before addition of activators, SEB and TSST-1 (20 ng/mL final concentration each). Cells were incubated for 90 h. Then, Alamar Blue (20 uL/well) (Invitrogen, Cat DAL1100) was added for 6 h, and the plates were read with a fluorescence microplate reader at 546/580 nm (excitation/emission). For PBMC proliferation, cells were plated and activated as above but incubated for only 16 h prior to addition of Alamar Blue. Plates were read after 6 h.
In the case of `NC(=O)N(O)[C@@H]1COc2cc(OCc3ccccc3)ccc21`, the outcome was inactive.

For `FC(F)=C(F)C(F)(F)C(F)(F)C(F)(F)C(F)(F)C(F)(F)C(F)(F)F`, the outcome was inactive.

Turning to `c1ccc2ncccc2c1`, the result was inactive.

A word on the AC50: it is the midpoint of the concentration-response curve, whichever way the signal moves. For the compound `Nc1ccn([C@@H]2O[C@H](CO)[C@@H](O)[C@@H]2O)c(=O)n1`, the AC50 is 4.93 µM (active).

For the compound `CCCCCCCCCCCCCCCCOS(=O)(=O)O`, the outcome was inactive.

As to `OCCNCCO`, the result was inactive.

For the compound `Cc1nc(-c2ccccn2)ncc1C(=O)Nn1cc(C)c2cc(F)ccc21`, the result was inactive.

In the case of `O=C(O)[C@H](O)[C@@H](O)C(=O)O`, the outcome was inactive.

`NC(=O)NN=Cc1ccc([N+](=O)[O-])o1`: the result was inactive.

Consider `O=C(NO)C1(NS(=O)(=O)c2ccc(Oc3ccc(F)cc3)cc2)CCOCC1`, for which the outcome was inactive.

Regarding `O=C(O)c1cccc(C(=O)O)c1`, the result was inactive.

On to `C[C@]12C=CC(=O)C=C1CC[C@H]1[C@@H]3C[C@@H](O)[C@](O)(C(=O)CO)[C@@]3(C)C[C@H](O)[C@@]12F`, for which the outcome was inactive.

`O=C(Cl)C(F)(F)C(F)(F)C(F)(F)C(=O)Cl`: the outcome was inactive.

Turning to `CC(C)CCCCCCOC(=O)C1CCCCC1C(=O)OCCCCCCC(C)C` (stereo not given), the outcome was inactive.

As for `COCc1nnc(-c2ccc[n+]([O-])c2)n1-c1c(Cl)c(Cl)cc2[nH]c(=O)c(=O)[nH]c12`, the outcome was inactive.

Turning to `FC(F)C(F)(F)COCC1CO1` (stereo not given), the outcome was inactive.

`O=C(O)c1cccc(C[C@@H]2COc3ccc(OCc4nc5cc(F)ccc5s4)cc3[C@@H]2O)c1`: the outcome was inactive.

With `O=S(=O)(O)CCC(F)(F)C(F)(F)C(F)(F)C(F)(F)C(F)(F)C(F)(F)F`, the result was inactive.

`CCN(CC)C(=S)SSC(=S)N(CC)CC`: the AC50 was 26.4 µM (active).

With `C[C@@H](Oc1ccc(CNC(=O)c2cccnc2Oc2ccc3c(c2)OCO3)c(F)c1)C(=O)O`, the result was inactive.

Turning to `O=S1(=O)CCCO1`, the outcome was inactive.

`COc1cc(C(C)C)c2c(c1)S(=O)(=O)N(COc1cc(=O)n3cccc(OCCN4CCCCC4)c3n1)C2=O`: the AC50 was 4.05 µM (active).

For `CC(C)C(=O)Nc1ccc([N+](=O)[O-])c(C(F)(F)F)c1`, the outcome was inactive.

For `CCCCCCOC(=O)CC(CC(=O)OCCCCCC)(OC(=O)CCC)C(=O)OCCCCCC`, the result was inactive.

For the compound `CCCCOC(=O)c1ccccc1`, the outcome was inactive.

For `CC[C@H](C)C(=O)O[C@H]1C[C@H](O)C=C2C=C[C@H](C)[C@H](CC[C@@H](O)C[C@@H](O)CC(=O)O)[C@H]21`, the result was inactive.

In the case of `FC(F)(F)C(F)(F)C(F)(F)C(F)(F)C(F)(F)C(F)(F)I`, the result was inactive.

Take `CCOc1ccc2[nH]cc(C(=O)NCc3ccccc3)c(=O)c2n1`: the result was inactive.

On to `CCCCCCCC/C=C\CCCCCCCC(=O)OC[C@@H](O)[C@H]1OC[C@H](O)[C@H]1O`, for which the result was inactive.

For the compound `CCCCCCCCN(C)C`, the outcome was inactive.

Turning to `Cc1nccn1-c1ccc(Sc2cccc(C3(C(N)=O)CCOCC3)c2)cc1`, the outcome was inactive.

For `O=S(=O)(O)c1ccc(N=Nc2c(O)ccc3cc(S(=O)(=O)O)ccc23)cc1`, the result was inactive.

On to `CCc1ccc(O)c(C(C)(C)C)c1`, for which the concentration at half-maximal activity (AC50) was 36.7 µM (active).

For `CCc1cccc(CC)c1N`, the result was inactive.

As for `COS(C)(=O)=O`, the outcome was inactive.

Turning to `OCCOCCOCCO`, the outcome was inactive.

On to `CCCCCCCC1CCC(=O)O1` (stereo not given), for which the result was inactive.

With `CC(C)CC(C)O` (stereo not given), the outcome was inactive.

As for `OC(O)(C(F)C(O)(O)C(F)(F)F)C(F)(F)F`, the concentration at half-maximal activity (AC50) is 20.5 µM (active) and the result was inactive.
